Source: PubChem (National Center for Advancing Translational Sciences (NCATS))
TDP1 cell CPT = growth inhibition of DT40 Tdp1-/-;hTDP1 cells with camptothecin (screen for TDP1 inhibitors); Potency, µM (highest dose often 46.2 µM), for inactives: at the highest dose activity change, negative = growth inhibition, usual class: inhibitors; AID 686979; chicken DT40 Tdp1-/-;hTDP1 cells + 20 nM CPT, ATP luminescence, 48 h; actives 12% (n = 420,000); note: nearly all actives have a fitted effect of over 55% in size
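Cell growth measured by CellTiter-Glo luminescence after a minimum 48 h, 37 C compound exposure with 20 nM CPT in Tdp1-knockout DT40 cells stably expressing hTDP1, seeded 400/well; qHTS titration format.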
DT40 TDP1 no CPT = qHTS for Inhibitors of human tyrosyl-DNA phosphodiesterase 1 (TDP1): qHTS in cells in absence of CPT; DT40 Tdp1-/- hTDP1 cells, no CPT, ATP luminescence, 48 h; Potency, µM (doses to about 46.2 µM), for inactives: top-dose activity change, negative = growth inhibition, most hits filed as inhibitors; actives 15% (n = 420,000); note: nearly all actives have a fitted effect of over 55% in size
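Seeded 400 DT40-hTDP1 cells/well (vehicle DMSO, no 20 nM CPT); pinned compounds; ≥48 hr at 37 °C; CellTiter-Glo luminescence as viability measure.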
RORg inh = ROR gamma (mouse) transcription inhibition | P51450 | Drosophila S2 Gal4-RORgamma UAS-luciferase reporter, 20 h | Potency, µM (highest dose often 53.6 µM), without a hit: at the top dose activity change, negative = inhibition, usual class: inhibitors | actives 5.4% (n = 310,000); note: nearly all actives have a fitted effect of over 60% in size
Target sequence (P51450 whole entry, looked up, the tested form may be a part): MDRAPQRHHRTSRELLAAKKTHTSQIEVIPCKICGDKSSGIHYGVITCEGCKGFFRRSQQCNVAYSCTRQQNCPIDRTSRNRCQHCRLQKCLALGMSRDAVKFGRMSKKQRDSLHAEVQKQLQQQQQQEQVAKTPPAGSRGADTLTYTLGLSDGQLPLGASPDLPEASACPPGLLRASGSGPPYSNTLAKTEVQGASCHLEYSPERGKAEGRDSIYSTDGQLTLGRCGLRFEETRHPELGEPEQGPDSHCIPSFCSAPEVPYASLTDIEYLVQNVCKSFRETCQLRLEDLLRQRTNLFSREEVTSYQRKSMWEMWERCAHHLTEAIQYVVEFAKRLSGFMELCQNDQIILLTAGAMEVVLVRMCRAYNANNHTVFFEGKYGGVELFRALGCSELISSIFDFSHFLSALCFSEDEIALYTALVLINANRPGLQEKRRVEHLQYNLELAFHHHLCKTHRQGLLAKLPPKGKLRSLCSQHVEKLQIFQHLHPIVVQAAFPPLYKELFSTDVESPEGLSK
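In this cell-based reporter format, copper sulfate (700 uM final) drives Gal4–ROR gamma fusion expression from a metallothionein promoter in Drosophila Schneider cells; compounds preincubated 1 hr, reporter read after 20 hr at ambient temperature.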
12-LOX inh = blocks human arachidonate 12S-lipoxygenase. P18054. purified 12hLO, xylenol orange hydroperoxide absorbance. Potency, µM (doses to about 108 µM), for inactives: at the top dose activity change, negative = inhibition, usual class: inhibitors. actives 1.1% (n = 580,000)
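Purified human 12hLO (150 nM final) in 25 mM Hepes, 0.01% Triton X-100, pH 7.0 was preincubated 15 min at room temperature with compound. Then 40 uM arachidonic acid was added, 30 min. Hydroperoxide was read by Fe-XO absorbance ratio 573/405 nm.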
ELG1 repair inh = inhibitors of ELG1-dependent DNA repair in HEK293T cells. Potency, µM (doses to about 46.1 µM), for inactives: top-dose activity change, negative = inhibition, actives largely listed as inhibitors. AID 504467. HEK293T ELG1-luciferase reporter, luminescence, 16 h; DNA damage induced by 5-fluorouridine. actives 2.3% (n = 330,000); note: nearly all actives have a fitted effect of over 55% in size
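Reporter activity after DNA damage by 5-fluorouridine is monitored. Compound-treated cells incubate 16 hr at 37 °C, then ONE-Glo is added for 30 min before luminescence reading.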
Gal4-VP16 FLuc = Gal4-VP16 reporter inhibition counter-screen; Drosophila S2 Gal4-VP16 UAS-luciferase, luminescence, 20 h; Potency, µM (doses to about 53.6 µM), without a hit: at the highest dose activity, negative = inhibition, usual class: inhibitors; actives 3.5% (n = 310,000); AID 2546;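 note: Gal4-VP16 expression switched on by copper sulfate through the metallothionein promoter; nearly all actives have a fitted effect of over 50% in size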
The depositor's hits bear a star; u = inconclusive; x = no result shown; [ ] = another dose, or the depositor's remark. Only some compounds are listed: those with a hit (about 15% of all), similar ones and a draw of the others. Calls come from the whole dose curve; as a rule, active = well fitted curve in the direction sought with a large enough effect; inconclusive = small, poorly fitted or top-dose-only effect, or another doubt; inactive = no such curve, though single readings can be large; an effect the other way counts as inactive or inconclusive. % is set by controls: 0 for no effect and ±100 for the full control effect; potency is the fitted concentration of half-maximal effect.

SMILES	TDP1 cell CPT	DT40 TDP1 no CPT	RORg inh	12-LOX inh	ELG1 repair inh	Gal4-VP16 FLuc
COc1ccc(-c2cc(C)no2)cc1S(=O)(=O)N1CCN(c2ccccn2)CC1	u	21µM*	41%	-1%	u	-2%
O=C(CCCC1=NS(=O)(=O)c2ccccc2N1)N1CCN(c2ccc(Cl)cc2)CC1	16µM*	u	43%	-6%	u	-3%
Cc1cc(C)cc(C(=O)NC(C)C(=O)N2CCC3(CC2)NCCc2[nH]cnc23)c1 (stereo not drawn)	x	x	x	6%	x	x
CCC(C)(C)NCc1ccco1	x	x	x	21%	x	x
CC(=O)c1ccc(NC(=O)CSc2nc(N3CCOCC3)nc(N3CCOCC3)n2)cc1	-21%	-17%	11%	17%	u	13%
Cc1ccc(S(=O)(=O)CCC(=O)NC2CCCCC2)cc1	18µM*	15µM*	x	u	15%	x
CC(NC(=O)CNC(=O)OCc1ccccc1)C(N)=O (stereo not drawn)	x	x	x	-20%	x	x
CCN(c1ccccc1)S(=O)(=O)c1ccc(NC(=O)c2nc(SC(C)C)ncc2Cl)cc1	21µM*	18µM*	x	-17%	x	x
O=C(CCC[C@@H]1[C@H]2CCCN3CCC[C@@H](CN1C(=O)c1ccsc1)[C@@H]23)NCC1CC1	x	x	x	32%	x	x
Cc1nn2c(c1-c1ccccc1N1CCCC1)N(C(=O)C1CCOCC1)CCC2	x	x	x	385%[176 µM]	x	x
CCOC(=O)c1c(C)[nH]c(C(=O)OCC(=O)Nc2cc(C)c(Cl)cc2OC)c1C	3.7µM*	4.6µM*	-8%	-21%	u	-24%
CCn1nccc1C(=O)N1CCC2(CC1)NC(=O)N(c1cccc(F)c1)N2	x	x	x	4µM*	x	x
COc1cc(/C=C(/C#N)c2ccc(C)cc2)ccc1Oc1ccc([N+](=O)[O-])cn1	u	u	12%	-19%	-1%	4%
CC(=O)O[C@]1(C(C)=O)CC[C@H]2[C@@H]3C=C(Cl)C4=CC(=O)CC[C@]4(C)[C@H]3CC[C@@]21C	u	21µM*	-34%	-6%	u	-6%
CCN(CC)Cc1oc(-c2ccccc2)cc1C(=O)O	3%	-4%	-10%	u	u	2%
CN(Cc1ccccc1)C(=O)c1ccc(Nc2nc(C(N)COCc3ccccc3)cs2)nc1 (stereo not drawn)	u	u	x	1%	x	x
O=C(c1ccco1)N1CC2(CC(c3ccc(Cl)cc3)=NO2)CN1Cc1ccc(Br)cc1 (stereo not drawn)	21µM*	u	x	u	x	x
CN(CCO)c1ncnc2c1sc1nc(N3CCOCC3)c3c(c12)CCC3	13µM*	21µM*	0%	157%	u	5%
S=C(NCCc1ccccc1)NCc1cccs1	-29%	9%	11µM*	-14%	u	-84%
CC1=NN(c2ccccc2)C(=O)C1C=Nc1ccccc1O (stereo not drawn)	u	18µM*	2µM*	2%	u	4.5µM*
CCCCc1ccc(NC(=O)N[C@H](C(=O)O)C(C)CC)cc1 (stereo partly drawn)	u	10µM*	26%	298%	-2%	-10%
COCCN(CCOC)CC(O)COC(c1ccccc1)c1ccccc1 (stereo not drawn)	0%	15µM*	4%	x	-4%	-8%
Cc1ccc2[nH]c3c(N4CCOCC4)ncnc3c2c1	u	u	25%	36%	-20%	u
O=C(N/N=C\c1cc(Br)cs1)c1ccc(Cl)cc1	x	x	x	12%	x	x
